# Test results taken from PubChem BioAssay AID2546 (National Center for Advancing Translational Sciences (NCATS), 2010).
# Screen size: about 310,000 compounds; about 11,000 (3.5%) were called active. Roughly 8% stayed inconclusive and do not appear here. The call rests on the fitted dose curve; in most records, active means well fitted inhibition curve with a large enough effect; inconclusive means small, poorly fitted or top-dose-only effect, or effect the other way; inactive means flat fitted curve, though single readings scatter. The list comes from a sample in which actives are over-represented; it also holds similar structures and randomly drawn compounds. Where a call stands in place of a potency, no number is given.
# Assay: VP16 counterscreen qHTS for inhibitors of ROR gamma transcriptional activity;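 further: Gal4-VP16 expression switched on by copper sulfate through the metallothionein promoter; nearly all actives have a fitted effect of over 50% in size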
# Conditions: Drosophila S2 Gal4-VP16 UAS-luciferase, luminescence, 20 h; series mostly up to 53.6 µM
# Potency means the concentration at half of the fitted maximal effect.
row,SMILES,Potency
1,CC(C)CNC(=O)C(=O)NCc1ccccc1,inactive
2,O=C(NC1CCCCC1)c1ccc2c(=O)n(CC3CCCO3)c(=O)[nH]c2c1 (stereo not drawn),inactive
3,Cc1nc2ccc(C(=O)N/N=C/c3ccc(O)cc3)cc2[nH]1,inactive
4,O=C(c1cc(C(F)(F)F)cc(C(F)(F)F)c1)N1CCC[C@@]2(CCN(c3ccccn3)C2)C1,inactive
5,CCCOc1ccc(-c2nc(N)n[nH]2)cc1,inactive
6,N#C[C@]1(S(=O)(=O)c2ccccc2)C[C@@H]2ON=C(c3cccc(Br)c3)[C@@H]2C1,11.2 µM (active)
7,COC(=O)c1cc(NC(=O)Cc2ccccc2[N+](=O)[O-])ccc1Cl,inactive
8,CC(C)c1ccc2c([Si](C)(C)C)c3c(nc2c1)-c1cccc(=O)n1C3,inactive
9,COC(=O)c1ccc(CNC(=O)c2ccc3oc(C(C)C)nc3c2)cc1,inactive
10,Cc1ccc(SCCSc2ncccn2)cc1,inactive
11,Clc1nc(NC2CCCC2)nc(N2CCOCC2)n1,inactive
12,Cc1cccc(C(=O)OCC(=O)Nc2ccc(F)cc2)c1,inactive
13,COc1ccc([N+](=O)[O-])cc1NCC(=O)c1ccc(C)cc1,inactive
14,CCSc1nc2sc3c(c2c(=O)[nH]1)CC(C)(C)OC3,inactive
15,O=C(COC(=O)c1ccc(Oc2ccccc2)cc1)Nc1nnc(-c2ccccc2)o1,5.62 µM (active)
16,CN(NS(=O)(=O)c1cccs1)c1ncc(C(F)(F)F)cc1Cl,5.01 µM (active)
17,C/C(=N\NC(=O)NC1CCCCC1)c1ccc(OC(F)F)cc1OC(F)F,inactive

row,SMILES,Potency
1,O=C(O)/C=C/c1ccc2c(c1)OCCO2,inactive
2,Cc1cccc(C(=O)NC(=S)N2CCN(c3ccc([N+](=O)[O-])cc3)CC2)c1,1 µM (active)
3,Cc1cc(Br)ccc1NC(=S)NC1CCCC1,5.62 µM (active)
4,O=C(/C=C/c1ccc(Cl)cc1)N1CCN(c2ccccc2[N+](=O)[O-])CC1,inactive
5,CCC(C)(C)NC(=O)CN(C(=O)CCC(=O)Nc1nccs1)c1ccc2c(c1)OCO2,inactive
6,O=C(Oc1ccc(-c2nc(-c3ccccn3)no2)cc1)c1ccccc1,6.31 µM (active)
7,O=C(Oc1ccc(Br)cc1)c1cccnc1,inactive
8,COc1ccc(-c2nc(SCC(=O)N3CCCC3)n[nH]2)cc1,inactive
9,CCC(=O)c1cn(CCOc2ccccc2OC)c2ccccc12,inactive
10,CCOC(=O)C(C)n1cnc2c(nnn2-c2cccc(OC)c2)c1=O (stereo not drawn),inactive
11,CC(C)N(Cc1ccccc1)C(=S)Nc1ccc(OC(F)F)cc1,inactive
12,O=C(Nc1ccn(Cc2ccccc2)n1)c1cccc(F)c1,inactive
13,O=C(Nc1ccccc1F)c1ccc2c(c1)OCO2,inactive
14,O=c1[nH]cccc1-c1nc2ccccc2n1Cc1ccc(Cl)cc1,inactive
15,CCN(CC(=O)Nc1ccc(C)c(S(=O)(=O)N(C)C)c1)Cc1ccccc1,inactive
16,O=c1oc2ccccc2cc1-c1cn(-c2ccccc2)c(=S)[nH]1,1.78 µM (active)
